Laboratory results: the supplement of paper PMC6555819

What was measured:
Experiment in all cases: PBM binding z-score (relative to random genomic background probes); higher = stronger binding; sequences stand for … in GC…GCGATTGACAGCGTAGAATGAAGG
[1] = tested on: FXR:RXRa (NR concentration 270 nM, RXRa partner concentration 90 nM)
Summary of the method: (§1)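 Regression normalization was applied to scanned fluorescence from custom Agilent 4×180K protein-binding microarrays. Before scanning, arrays were incubated 1 h with ligand-free nuclear receptor dimers, and binding was detected with antibodies against each partner (one per run). Binding z-scores use the random background probes as reference.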

[2] = tested on: LXRa:RXRa (NR concentration 270 nM, RXRa partner concentration 90 nM)
Summary of the method: as §1

[3] = tested on: LXRa homodimer (NR concentration 270 nM)
Summary of the method: as §1

[4] = tested on: LXRb:RXRa (NR concentration 270 nM, RXRa partner concentration 90 nM)
Summary of the method: as §1

[5] = tested on: LXRb homodimer (NR concentration 270 nM)
Summary of the method: as §1

[6] = tested on: PPARa:RXRa (NR concentration 270 nM, RXRa partner concentration 90 nM)
Summary of the method: as §1

[7] = tested on: PPARg:RXRa (NR concentration 180 nM, RXRa partner concentration 90 nM)
Summary of the method: as §1

[8] = tested on: PPARg:RXRa 270nM:90nM, anti-RXR (NR concentration 270 nM, RXRa partner concentration 90 nM)
Summary of the method: as §1

[9] = tested on: PPARg:RXRa 30nM:10nM, anti-RXR (NR concentration 30 nM, RXRa partner concentration 10 nM)
Summary of the method: as §1

[10] = tested on: PPARg:RXRa 90nM:30nM, anti-RXR (NR concentration 90 nM, RXRa partner concentration 30 nM)
Summary of the method: as §1

[11] = tested on: PPARg:RXRa DBDmut IVT, anti-RXR (DBD mutation: RXRa K156A/R161A, NR concentration 270 nM, RXRa partner concentration 90 nM)
Summary of the method: as §1

[12] = tested on: PPARg:RXRa IVT, anti-PPARg (NR concentration 270 nM, RXRa partner concentration 90 nM)
Summary of the method: as §1

[13] = tested on: PPARg DBDmut IVT, anti-PPARg (DBD mutation: PPARg1 K132A/R137A, NR concentration 270 nM)
Summary of the method: as §1

[14] = tested on: PPARg homodimer (NR concentration 180 nM)
Summary of the method: as §1

[15] = tested on: PXR:RXRa (NR concentration 270 nM, RXRa partner concentration 90 nM)
Summary of the method: as §1

[16] = tested on: PXR homodimer (NR concentration 270 nM)
Summary of the method: as §1

[17] = tested on: RARa:RXR (NR concentration 270 nM, RXRa partner concentration 90 nM)
Summary of the method: as §1

[18] = tested on: RARa homodimer (NR concentration 270 nM)
Summary of the method: as §1

[19] = tested on: RARb:RXRa (NR concentration 270 nM, RXRa partner concentration 90 nM)
Summary of the method: as §1

Sequence | PBM binding z-score [1] | PBM binding z-score [2] | PBM binding z-score [3] | PBM binding z-score [4] | PBM binding z-score [5] | PBM binding z-score [6] | PBM binding z-score [7] | PBM binding z-score [8] | PBM binding z-score [9] | PBM binding z-score [10] | PBM binding z-score [11] | PBM binding z-score [12] | PBM binding z-score [13] | PBM binding z-score [14] | PBM binding z-score [15] | PBM binding z-score [16] | PBM binding z-score [17] | PBM binding z-score [18] | PBM binding z-score [19]
ATATCTAGGTTAGGGTCATTCAGAAAGTAGGGAA | 4.54 | 4.26 | 1.73 | 4.39 | 2.24 | 5.65 | 7.73 | 6.5 | 4.33 | 6.58 | 6.71 | 6.95 | 2.23 | 3.98 | 4.33 | 2.01 | 4.78 | 2.98 | 3.43
CGAAATAGGTCACCAGGACAGTGAAGAGGTTGGA | 5.67 | 4.08 | 0.461 | 3.13 | 0.187 | 5.9 | 8.44 | 7.47 | 4.7 | 6.97 | 7.94 | 8.03 | 1.09 | 1.95 | 2.67 | 0.221 | 3.82 | 1.35 | 4.78
CGAACTAGGTCACCAGCACAGTGAAGAGGTTGGA | 4.03 | 2.42 | 0.171 | 1.53 | -0.224 | 5.12 | 8.39 | 7.01 | 4.62 | 6.53 | 8.34 | 8.76 | 0.181 | 1.79 | 1.41 | 0.0792 | 2.39 | 0.262 | 4.11
CGAACTAGGTCACCAGGACAGTTAAGAGGTTGGA | 3.97 | 2.32 | 0.241 | 1.84 | -0.421 | 5.2 | 8.53 | 6.67 | 4.77 | 6.38 | 8.1 | 8.64 | 5.1 | 2.14 | 1.49 | 0.424 | 2.73 | 0.481 | 4.2
CGAACTAGGTCACCACGACAGTGAAGAGGTTGGA | 4.13 | 2.41 | 0.318 | 1.87 | -0.171 | 5.18 | 8.44 | 7.14 | 4.87 | 6.86 | 8.39 | 9 | 4.26 | 2.32 | 1.46 | -0.289 | 2.78 | 0.591 | 4.21
CGAACTAGGTCAAAGGACAGTCAAAGGCGACGTA | 4.15 | 2.73 | -0.061 | 1.89 | -0.231 | 5.68 | 10.2 | 8.68 | 8.42 | 9.11 | 8.1 | 8.4 | 2.46 | 1.64 | 1.39 | -0.21 | 2.49 | 0.35 | 3.87
CGGACTAGGTCAAAGGACAGTGAAAGGCGACGTA | 3.87 | 2.49 | -0.041 | 1.67 | -0.542 | 4.93 | 10.2 | 8.4 | 8.49 | 9.55 | 7.7 | 7.9 | 0.294 | 1.67 | 1.11 | -0.218 | 2.41 | 0.208 | 3.69
